Assay [1] has as its system frog Estrogen Receptor (ESR1), gene 398734. The experiment in a line: ATG_frER1_XSP1: Attagene TRANS-FACTORIAL Multi-Species (XSP1) HepG2 Assay for frog Estrogen Receptor (ESR1) (AID 2283777). Summed up: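 Read-out: fluorescent reporter mRNA via RT-PCR, HpaI digestion and capillary electrophoresis, after 24 h chemical exposure of transiently transfected human HepG2 cells expressing exogenous NR-Gal4 chimeras. DMSO served as baseline for positive-direction fitting.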

Assay [2] concerns zebrafish Estrogen Receptor (ESR2A), gene 317734. Description: ATG_zfER2a_XSP1: Attagene TRANS-FACTORIAL Multi-Species (XSP1) HepG2 Assay for zebrafish Estrogen Receptor (ESR2A) (AID 2283778). Summed up: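 HepG2 cells transiently transfected with multiplexed GAL4-UAS reporter units and chimeric NR-GAL4 receptors; 24 h compound exposure with 3 nM 6-alpha-fluorotestosterone present. Reporter mRNA quantified by RT-PCR and capillary electrophoresis, gain-of-signal fitted relative to DMSO.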

Assay [3] concerns the target chicken Estrogen Receptor (ESR1), ESR1 (gene 396099) (UniProt P06212). The experiment in a line: ATG_chERa_XSP1: Attagene TRANS-FACTORIAL Multi-Species (XSP1) HepG2 Assay for chicken Estrogen Receptor (ESR1) (AID 2283779). Summed up: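 HepG2 cells transiently transfected with multiplexed GAL4-UAS reporter units expressing chimeric NR-Gal4 proteins; 3 nM 6-alpha-fluorotestosterone present. Reporter mRNA measured 24 h after dosing by RT-PCR, FAM labelling, HpaI digest and capillary electrophoresis; gain of signal versus DMSO.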

For assay [4], the system named is turtle Estrogen Receptor (ESR1), gene 101933533. The experiment in a line: ATG_trERa_XSP1: Attagene TRANS-FACTORIAL Multi-Species (XSP1) HepG2 Assay for turtle Estrogen Receptor (ESR1) (AID 2283781). Summed up:
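HepG2 cells transiently transfected with GAL4-UAS reporter units and chimeric NR-Gal4 constructs, dosed for 24 h with 3 nM 6-alpha-fluorotestosterone present. Reporter mRNA was quantified by RT-PCR, fluorescent labelling and capillary electrophoresis, with gain of signal fitted relative to DMSO.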

In assay [5] the target is Estrogen receptor beta (Homo sapiens) (UniProt Q92731). The experiment in a line: ATG_hERb_XSP1: Attagene TRANS-FACTORIAL Multi-Species (XSP1) HepG2 Assay for human Estrogen Receptor (ESR2) (AID 2283788). An outline of the steps:
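Read-out: reporter mRNA induction by RT-PCR, HpaI digestion and capillary electrophoresis fluorescence, fitted in positive direction relative to DMSO baseline. Human liver HepG2 cells expressing ERβ-Gal4 fusion, dosed 24 h, medium containing 3 nM 6-alpha-fluorotestosterone.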

The target of assay [6] is GAL4 Transcription Factor (Internal Marker), GAL4 (gene 855828) (UniProt P04386). The experiment in a line: ATG_GAL4_XSP1: Attagene TRANS-FACTORIAL Multi-Species (XSP1) HepG2 Assay for GAL4 Transcription Factor (Internal Marker) (AID 2283789). Summed up: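 HepG2 cells transiently transfected with multiplexed GAL4-UAS reporter units were exposed for 24 h with 3 nM 6-alpha-fluorotestosterone present. Reporter mRNA was quantified by RT-PCR, FAM labelling, HpaI digestion and capillary electrophoresis; background-control readout, gain-of-signal versus DMSO.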

A short description of assay [7]: ATG_M_06_XSP1: Attagene TRANS-FACTORIAL Multi-Species (XSP1) HepG2 Assay for M06 Transcription Factor (Internal Marker) (AID 2283790). Summed up: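 Transfected HepG2 multi-reporter system treated 24 h in the presence of 3 nM 6-alpha-fluorotestosterone. The M06 internal marker transcript was quantified by RT-PCR with capillary electrophoresis as a background control, and gain of signal was scored versus DMSO.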

Assay [8] can be described thus: ATG_M_61_XSP1: Attagene TRANS-FACTORIAL Multi-Species (XSP1) HepG2 Assay for M61 Transcription Factor (Internal Marker) (AID 2283797). Summed up:
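HepG2 cells transiently transfected with multiplexed GAL4-driven reporter units, dosed 24 h with 3 nM 6-alpha-fluorotestosterone present. Reporter mRNA quantified by RT-PCR, 6-FAM labelling, HpaI digestion and capillary electrophoresis; internal-marker background control, gain of signal versus DMSO.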

The target of assay [9] is Peroxisome proliferator-activated receptor gamma (Homo sapiens) (UniProt P37231). Description: ATG_hPPARg_XSP1: Attagene TRANS-FACTORIAL Multi-Species (XSP1) HepG2 Assay for human Peroxisome Proliferator-activated Receptor gamma (PPARg) (AID 2283800). Summed up: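 HepG2 cells transiently transfected with GAL4-UAS reporter units carrying chimeric NR-Gal4 proteins; 3 nM 6-alpha-fluorotestosterone present. After 24 h dosing, reporter mRNA quantified by RT-PCR and capillary electrophoresis; gain of signal relative to DMSO.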
Chain of Peroxisome proliferator-activated receptor gamma (Homo sapiens) (P37231 whole entry, looked up, the tested form may be a part): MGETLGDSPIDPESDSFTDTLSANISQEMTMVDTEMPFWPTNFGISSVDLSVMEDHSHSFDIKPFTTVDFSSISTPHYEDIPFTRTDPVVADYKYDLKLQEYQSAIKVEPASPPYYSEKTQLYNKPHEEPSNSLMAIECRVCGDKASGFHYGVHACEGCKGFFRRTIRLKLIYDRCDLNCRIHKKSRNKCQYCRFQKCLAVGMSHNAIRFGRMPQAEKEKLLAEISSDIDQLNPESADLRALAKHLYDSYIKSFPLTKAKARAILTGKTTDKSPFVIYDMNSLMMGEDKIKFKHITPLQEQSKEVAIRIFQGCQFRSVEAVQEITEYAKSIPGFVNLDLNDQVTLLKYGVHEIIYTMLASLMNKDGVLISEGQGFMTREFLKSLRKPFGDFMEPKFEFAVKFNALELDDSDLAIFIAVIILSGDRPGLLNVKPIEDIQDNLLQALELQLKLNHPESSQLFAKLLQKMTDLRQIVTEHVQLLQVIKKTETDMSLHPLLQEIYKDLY

Assay [10] concerns the target Nuclear receptor subfamily 1 group I member 2 (Mus musculus) (UniProt O54915). The experiment in a line: ATG_mPXR_XSP1: Attagene TRANS-FACTORIAL Multi-Species (XSP1) HepG2 Assay for mouse Pregnane X Receptor (PXR) (AID 2283803). An outline of the steps:
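Transiently transfected HepG2 cells expressing a receptor-Gal4 chimera drive a GAL4-UAS reporter; 3 nM 6-alpha-fluorotestosterone included. Reporter mRNA read 24 h post-dose by RT-PCR and capillary electrophoresis; gain of signal relative to DMSO.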

The target of assay [11] is human Thyroid hormone Receptor alpha (TRa), THRA (gene 7067) (UniProt P10827). The experiment in a line: ATG_hTRa_XSP1: Attagene TRANS-FACTORIAL Multi-Species (XSP1) HepG2 Assay for human Thyroid hormone Receptor alpha (TRa) (AID 2283805). An outline of the steps:
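HepG2 cells transiently transfected with GAL4-UAS reporter units expressing chimeric NR-Gal4 proteins, dosed 24 hours with 3 nM 6-alpha-fluorotestosterone present. Reporter mRNA measured by RT-PCR and capillary electrophoresis; gain of signal fitted versus DMSO.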

The test system of assay [12] is turtle Thyroid Hormone Receptor, alpha (TRa), gene 101949057. The experiment in a line: ATG_trTRa_XSP1: Attagene TRANS-FACTORIAL Multi-Species (XSP1) HepG2 Assay for turtle Thyroid Hormone Receptor, alpha (TRa) (AID 2283806). Summed up: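 HepG2 cells transiently transfected with GAL4-UAS reporter units and chimeric receptor-Gal4 constructs, with 3 nM 6-alpha-fluorotestosterone present. Reporter mRNA was quantified 24 h after dosing by RT-PCR, 6-FAM labelling and capillary electrophoresis; gain of signal versus DMSO.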

In assay [13] the target is zebrafish Thyroid Hormone Receptor alpha (TRa), thraa (gene 30670) (UniProt Q98867). The experiment in a line: ATG_zfTRa_XSP1: Attagene TRANS-FACTORIAL Multi-Species (XSP1) HepG2 Assay for zebrafish Thyroid Hormone Receptor alpha (TRa) (AID 2283807). An outline of the steps:
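HepG2 cells transiently transfected with GAL4-UAS reporter units including a zebrafish TRa–Gal4 chimera, dosed 24 h with 3 nM 6-alpha-fluorotestosterone present. Reporter mRNA quantified by RT-PCR and capillary electrophoresis; gain versus DMSO.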

Assay [14] concerns the target human Thyroid hormone Receptor beta (TRb), THRB (gene 7068) (UniProt P10828). The experiment in a line: ATG_hTRb_XSP1: Attagene TRANS-FACTORIAL Multi-Species (XSP1) HepG2 Assay for human Thyroid hormone Receptor beta (TRb) (AID 2283808). An outline of the steps:
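HepG2 cells transiently transfected with reporter units driving GAL4-UAS reporters for chimeric NR-Gal4 proteins; 24 h chemical exposure with 3 nM 6-alpha-fluorotestosterone present. Reporter mRNA quantified by RT-PCR and capillary electrophoresis, gain of signal versus DMSO.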

Assay [15] deals with zebrafish Thyroid Hormone Receptor beta (TRb), thrb (gene 30607) (UniProt Q9PVE4). The experiment in a line: ATG_zfTRb_XSP1: Attagene TRANS-FACTORIAL Multi-Species (XSP1) HepG2 Assay for zebrafish Thyroid Hormone Receptor beta (TRb) (AID 2283809). An outline of the steps:
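HepG2 cells transiently transfected with multiplexed GAL4-UAS reporter units expressing chimeric zebrafish TRb–Gal4. Dosed 24 h with 3 nM 6-alpha-fluorotestosterone present; reporter mRNA measured by RT-PCR, HpaI digestion and capillary electrophoresis; gain of signal versus DMSO.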

Assay [16] can be described thus: STM_H9_NormalizedViability: Cytotoxicity Assessment at 120 hours in the Stemina devTOX quickPredict H9 human embryonic stem cell (hESC)-based Assay (AID 2283784). Summed up:
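Pluripotent H9 hESCs were exposed, with chemical and media replaced every 24 h. Viability was read by CellTiter-Fluor fluorescence, background-corrected and normalized to the 0.1% DMSO neutral control per plate. Loss of signal was fitted.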

Assay [17] is described as follows: ACEA_ER_AUC_viability: ACEA Biosciences xCELLigence Real-Time Cell Analysis on Estrogen Receptor Agonism for Viability (AID 2283782).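 Further: continuous compound exposure with impedance area under curve over 80 h; hit means loss of impedance signal meaning reduced cell growth or viability.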 Summed up: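 T-47D human breast cells in phenol red-free RPMI1640 with 10% charcoal-stripped FBS were dosed with an 8-point 1:4 dilution series from 100 uM top final concentration, in duplicate. Impedance-based growth was followed for 80 h; AUC analysed versus DMSO.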

Assay [18] deals with AR (gene 367) (UniProt P10275). The experiment in a line: ACEA_AR_antagonist_80hr: ACEA Biosciences xCELLigence Real-Time Cell Analysis on Androgen Receptor Antagonism for Proliferation (AID 2283787).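 Further: hits lower the impedance growth signal relative to DMSO.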 An outline of the steps:
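Impedance readout (RT-CES), 80 h post-dose; loss-of-signal vs DMSO baseline. 22Rv1 cells in assay medium. Compounds: 8-pt 1:4 series, max 100 uM final, up to 0.5% DMSO; n = 2.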

Assay [19] deals with AR (gene 367) (UniProt P10275). Description: ACEA_AR_agonist_80hr: ACEA Biosciences xCELLigence Real-Time Cell Analysis on Androgen Receptor Agonism for Proliferation (AID 2283783).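 Further: hits increase impedance growth signal above DMSO baseline.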 An outline of the steps:
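22Rv1 human prostate cancer cells were seeded after preconditioning in assay medium and monitored overnight, then dosed in an eight-point 1:4 dilution series from 100 uM (≤0.5% DMSO). Impedance-based growth was read at 80 h, gain-of-signal versus DMSO.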

Several values for one entry are separate records, joined by “and”; a condition that tells them apart may be missing. Identical values can stand only once. Records with an inconclusive call do not appear. Activity calls are given as the source filed them. How the source made its calls: active means hit-call score of the fitted dose curve at least 0.9, where 1 is the maximum; inconclusive means response in the unintended direction; inactive means score below 0.9.

The AC50 is the midpoint of the concentration-response curve, whichever way the signal moves.

Chain of AR (gene 367) (P10275 whole entry, looked up): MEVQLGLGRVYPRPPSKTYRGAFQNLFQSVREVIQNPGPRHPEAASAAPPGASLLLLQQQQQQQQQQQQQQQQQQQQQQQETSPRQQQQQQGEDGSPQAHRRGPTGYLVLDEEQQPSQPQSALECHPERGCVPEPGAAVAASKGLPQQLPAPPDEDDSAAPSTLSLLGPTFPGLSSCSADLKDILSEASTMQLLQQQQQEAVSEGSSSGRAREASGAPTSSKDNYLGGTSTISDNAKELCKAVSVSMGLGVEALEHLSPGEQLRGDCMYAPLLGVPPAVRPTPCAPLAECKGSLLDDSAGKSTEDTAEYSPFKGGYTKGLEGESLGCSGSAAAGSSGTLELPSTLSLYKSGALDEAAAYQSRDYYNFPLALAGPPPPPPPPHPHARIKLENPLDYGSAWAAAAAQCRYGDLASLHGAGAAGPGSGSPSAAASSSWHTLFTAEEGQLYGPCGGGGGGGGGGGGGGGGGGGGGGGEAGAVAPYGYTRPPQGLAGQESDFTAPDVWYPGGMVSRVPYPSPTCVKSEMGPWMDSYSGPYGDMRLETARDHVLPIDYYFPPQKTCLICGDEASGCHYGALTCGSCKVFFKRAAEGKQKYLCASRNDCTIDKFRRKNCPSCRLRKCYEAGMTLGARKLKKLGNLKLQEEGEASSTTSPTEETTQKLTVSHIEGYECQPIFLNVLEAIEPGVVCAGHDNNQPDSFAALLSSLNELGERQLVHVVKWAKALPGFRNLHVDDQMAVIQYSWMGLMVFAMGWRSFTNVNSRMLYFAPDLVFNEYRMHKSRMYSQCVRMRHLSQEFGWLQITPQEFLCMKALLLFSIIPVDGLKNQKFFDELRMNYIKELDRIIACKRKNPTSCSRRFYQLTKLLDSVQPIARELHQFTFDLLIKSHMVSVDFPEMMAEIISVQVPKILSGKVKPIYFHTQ
Chain of zebrafish Thyroid Hormone Receptor beta (TRb), thrb (gene 30607) (Q9PVE4 whole entry, looked up, the tested form may be a part): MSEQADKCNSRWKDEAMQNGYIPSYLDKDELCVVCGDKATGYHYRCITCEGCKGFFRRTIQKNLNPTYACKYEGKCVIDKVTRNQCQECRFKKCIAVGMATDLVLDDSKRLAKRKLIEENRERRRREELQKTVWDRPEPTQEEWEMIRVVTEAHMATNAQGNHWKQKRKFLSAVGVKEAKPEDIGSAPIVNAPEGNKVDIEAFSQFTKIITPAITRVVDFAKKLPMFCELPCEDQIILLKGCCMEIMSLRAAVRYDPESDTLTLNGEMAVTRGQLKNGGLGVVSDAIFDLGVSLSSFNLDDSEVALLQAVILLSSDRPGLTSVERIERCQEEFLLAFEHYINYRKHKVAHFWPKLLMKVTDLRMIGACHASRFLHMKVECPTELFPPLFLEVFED
Chain of human Thyroid hormone Receptor beta (TRb), THRB (gene 7068) (P10828 whole entry, looked up, the tested form may be a part): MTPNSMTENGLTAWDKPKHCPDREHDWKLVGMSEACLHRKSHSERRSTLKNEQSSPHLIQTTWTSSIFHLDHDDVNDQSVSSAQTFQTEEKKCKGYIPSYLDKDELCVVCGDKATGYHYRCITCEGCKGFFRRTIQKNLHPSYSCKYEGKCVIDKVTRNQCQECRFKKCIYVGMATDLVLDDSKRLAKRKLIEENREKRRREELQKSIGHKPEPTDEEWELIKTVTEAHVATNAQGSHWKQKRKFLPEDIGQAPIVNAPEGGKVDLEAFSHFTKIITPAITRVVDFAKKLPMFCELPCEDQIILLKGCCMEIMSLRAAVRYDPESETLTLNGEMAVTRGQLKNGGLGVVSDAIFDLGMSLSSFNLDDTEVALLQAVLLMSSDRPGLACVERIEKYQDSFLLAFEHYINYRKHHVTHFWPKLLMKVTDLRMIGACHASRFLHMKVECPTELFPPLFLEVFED
Chain of zebrafish Thyroid Hormone Receptor alpha (TRa), thraa (gene 30670) (Q98867 whole entry, looked up, the tested form may be a part): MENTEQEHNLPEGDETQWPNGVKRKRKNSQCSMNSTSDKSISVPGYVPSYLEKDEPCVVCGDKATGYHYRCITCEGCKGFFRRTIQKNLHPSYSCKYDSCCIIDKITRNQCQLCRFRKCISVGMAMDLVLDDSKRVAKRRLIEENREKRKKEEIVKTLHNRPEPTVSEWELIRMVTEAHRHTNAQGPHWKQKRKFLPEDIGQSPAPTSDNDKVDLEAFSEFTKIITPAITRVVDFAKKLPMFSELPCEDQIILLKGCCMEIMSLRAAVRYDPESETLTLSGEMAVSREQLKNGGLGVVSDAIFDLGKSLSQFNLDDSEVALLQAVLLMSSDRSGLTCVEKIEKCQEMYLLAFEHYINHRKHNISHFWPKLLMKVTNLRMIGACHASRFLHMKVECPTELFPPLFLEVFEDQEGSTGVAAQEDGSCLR
Chain of human Thyroid hormone Receptor alpha (TRa), THRA (gene 7067) (P10827 whole entry, looked up, the tested form may be a part): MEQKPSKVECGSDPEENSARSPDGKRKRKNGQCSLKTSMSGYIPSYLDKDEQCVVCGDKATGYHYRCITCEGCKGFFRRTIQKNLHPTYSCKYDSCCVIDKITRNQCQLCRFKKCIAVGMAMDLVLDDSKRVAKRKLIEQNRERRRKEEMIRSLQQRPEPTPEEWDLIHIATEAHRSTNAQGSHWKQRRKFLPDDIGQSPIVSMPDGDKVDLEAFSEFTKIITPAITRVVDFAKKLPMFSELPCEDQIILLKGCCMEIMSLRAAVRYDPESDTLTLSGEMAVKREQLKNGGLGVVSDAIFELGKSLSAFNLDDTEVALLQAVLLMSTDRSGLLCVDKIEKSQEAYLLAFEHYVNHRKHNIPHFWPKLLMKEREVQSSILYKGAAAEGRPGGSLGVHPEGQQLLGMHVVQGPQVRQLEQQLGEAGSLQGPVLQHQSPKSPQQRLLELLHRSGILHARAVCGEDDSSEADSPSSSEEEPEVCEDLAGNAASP
Chain of Nuclear receptor subfamily 1 group I member 2 (Mus musculus) (O54915 whole entry, looked up, the tested form may be a part): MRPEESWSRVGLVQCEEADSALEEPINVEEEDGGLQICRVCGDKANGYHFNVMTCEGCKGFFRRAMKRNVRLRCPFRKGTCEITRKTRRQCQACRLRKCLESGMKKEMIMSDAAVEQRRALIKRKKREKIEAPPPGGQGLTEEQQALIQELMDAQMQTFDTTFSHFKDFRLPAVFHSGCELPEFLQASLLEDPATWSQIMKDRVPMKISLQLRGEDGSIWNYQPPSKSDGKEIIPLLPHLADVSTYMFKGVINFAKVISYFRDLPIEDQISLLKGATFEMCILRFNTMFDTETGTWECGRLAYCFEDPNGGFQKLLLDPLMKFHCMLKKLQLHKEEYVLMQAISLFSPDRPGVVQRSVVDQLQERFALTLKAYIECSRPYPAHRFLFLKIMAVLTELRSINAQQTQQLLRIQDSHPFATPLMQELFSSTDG
Chain of Estrogen receptor beta (Homo sapiens) (Q92731 whole entry, looked up, the tested form may be a part): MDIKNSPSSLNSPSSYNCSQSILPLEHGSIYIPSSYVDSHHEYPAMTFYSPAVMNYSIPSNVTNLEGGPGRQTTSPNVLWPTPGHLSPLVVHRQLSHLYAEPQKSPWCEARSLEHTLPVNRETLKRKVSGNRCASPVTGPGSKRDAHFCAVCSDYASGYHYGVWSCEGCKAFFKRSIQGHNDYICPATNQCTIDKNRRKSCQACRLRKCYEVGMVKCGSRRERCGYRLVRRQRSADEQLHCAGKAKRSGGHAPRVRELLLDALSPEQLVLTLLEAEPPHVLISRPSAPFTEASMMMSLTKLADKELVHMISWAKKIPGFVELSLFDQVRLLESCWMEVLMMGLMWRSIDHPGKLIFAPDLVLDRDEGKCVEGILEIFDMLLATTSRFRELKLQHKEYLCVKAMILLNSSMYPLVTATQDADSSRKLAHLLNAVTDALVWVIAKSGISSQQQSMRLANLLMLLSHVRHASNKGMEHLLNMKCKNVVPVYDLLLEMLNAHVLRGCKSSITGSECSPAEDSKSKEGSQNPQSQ
Chain of chicken Estrogen Receptor (ESR1), ESR1 (gene 396099) (P06212 whole entry, looked up, the tested form may be a part): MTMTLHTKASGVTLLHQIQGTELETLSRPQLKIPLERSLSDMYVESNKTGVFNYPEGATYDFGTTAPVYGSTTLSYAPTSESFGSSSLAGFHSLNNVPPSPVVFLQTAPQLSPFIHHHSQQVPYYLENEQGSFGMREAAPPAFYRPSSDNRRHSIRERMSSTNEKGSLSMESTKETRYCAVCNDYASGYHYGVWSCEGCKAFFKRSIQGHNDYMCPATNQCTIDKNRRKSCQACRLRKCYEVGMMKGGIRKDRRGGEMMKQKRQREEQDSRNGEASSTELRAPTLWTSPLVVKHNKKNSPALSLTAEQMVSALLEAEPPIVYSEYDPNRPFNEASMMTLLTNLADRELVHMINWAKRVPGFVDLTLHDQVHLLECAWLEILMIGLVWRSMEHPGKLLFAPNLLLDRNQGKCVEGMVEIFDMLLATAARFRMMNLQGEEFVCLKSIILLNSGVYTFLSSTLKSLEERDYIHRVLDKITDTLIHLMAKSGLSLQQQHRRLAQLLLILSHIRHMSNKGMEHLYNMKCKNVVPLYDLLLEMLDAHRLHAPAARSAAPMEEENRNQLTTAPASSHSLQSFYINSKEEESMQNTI

Turning to `C[C@]12CC[C@@H]3c4ccc(O)cc4CC[C@H]3[C@@H]1C[C@@H](O)[C@@H]2O`, the AC50 in assay [1] is 27.9 nM (active); in assay [2] it was 15.7 nM (active); in [3], 22.7 nM (active); in [4], 17.2 nM (active); in assay [5], 10.5 nM (active). Moreover, the compound was called inactive in [6], in [7], in [8], in assay [9], in [10] and in assay [11]. In addition, the compound was called inactive in assay [12], in [13], in assay [14] and in assay [15].
Take `Oc1c(Cl)cc(Cl)cc1Sc1cc(Cl)cc(Cl)c1O`: the result in assay [16] was inactive.
For `O=S(=O)(O)C(F)(F)C(F)(F)C(F)(F)C(F)(F)C(F)(F)C(F)(F)C(F)(F)C(F)(F)C(F)(F)C(F)(F)F`, the compound was called inactive in [17].
For `CC(C)(O)C(=O)c1ccccc1`, in assay [17], the result was inactive.
With `Clc1ccc2c(Cl)ccnc2c1`, the outcome in assay [17] was inactive.
In the case of `CN(C)c1ccc(C(=C2C=CC(=[N+](C)C)C=C2)c2ccccc2)cc1`, in assay [17], the AC50 was 3.16 µM (active) and 3.1 µM (active).
On the same count and under the same terms, as for `Cc1ccc(C(=O)c2ccccc2)cc1`, the figure is 72.3 µM (active); as for `COc1ccc(C#N)cc1`, 50 µM (active).
As for `C=Cc1ccc(O)c(OC)c1`, in [17], the compound was classed as inactive. Moreover, the concentration at half-maximal activity (AC50) in [16] is 77600 nM (active).
Take `CCCCCCCCCC=CCC1CC(=O)OC1=O` (stereo not drawn): the compound was called inactive (in [17]; in the assay with AR (gene 367) [18]).
For the compound `CCO[Si](C)(C)OCC`, the call in assay [17] was inactive.
For the compound `O=C(O)CCC(F)(F)C(F)(F)C(F)(F)C(F)(F)C(F)(F)C(F)(F)F`, in assay [17], the outcome was inactive.
As to `CCCCCCC(C)(C)C(=O)O`, the call (in assay [17]; with AR (gene 367) [19]) was inactive.
Consider `Cc1cncc(C)c1`, for which the half-maximal activity concentration (AC50) in assay [17] was 12.1 µM (active).
Consider `CN(CCO)S(=O)(=O)C(F)(F)C(F)(F)C(F)(F)C(F)(F)C(F)(F)C(F)(F)C(F)(F)C(F)(F)F`, for which, in assay [17], the compound was called inactive.
As for `CC1=CC(=O)c2ccccc2C1=O`, the result in [16] was inactive.

Values taken from PubChem BioAssay (EPA / NIEHS).
